PubChem BioAssay (NCATS)
Inconclusive results are not listed. Active and inactive are the calls of the source. Unless noted, calls follow the shape of the dose curve; as a rule, active = well fitted curve in the direction sought with a large enough effect; inconclusive = small, poorly fitted or top-dose-only effect, or another doubt; inactive = no such curve, though single readings can be large; an effect the other way counts as inactive or inconclusive.

Tests used:
[1] = molecular target: Lysosomal acid glucosylceramidase (Homo sapiens) (UniProt P04062); assay: Glucocerebrosidase-p2 (AID 348; in the data active = potency below about 10 µM; also: potency is read from the fitted curve at half-maximal effect); conditions: purified GBA, blue fluorogenic substrate, 40 min
Chain of Lysosomal acid glucosylceramidase (Homo sapiens) (P04062 whole entry, looked up): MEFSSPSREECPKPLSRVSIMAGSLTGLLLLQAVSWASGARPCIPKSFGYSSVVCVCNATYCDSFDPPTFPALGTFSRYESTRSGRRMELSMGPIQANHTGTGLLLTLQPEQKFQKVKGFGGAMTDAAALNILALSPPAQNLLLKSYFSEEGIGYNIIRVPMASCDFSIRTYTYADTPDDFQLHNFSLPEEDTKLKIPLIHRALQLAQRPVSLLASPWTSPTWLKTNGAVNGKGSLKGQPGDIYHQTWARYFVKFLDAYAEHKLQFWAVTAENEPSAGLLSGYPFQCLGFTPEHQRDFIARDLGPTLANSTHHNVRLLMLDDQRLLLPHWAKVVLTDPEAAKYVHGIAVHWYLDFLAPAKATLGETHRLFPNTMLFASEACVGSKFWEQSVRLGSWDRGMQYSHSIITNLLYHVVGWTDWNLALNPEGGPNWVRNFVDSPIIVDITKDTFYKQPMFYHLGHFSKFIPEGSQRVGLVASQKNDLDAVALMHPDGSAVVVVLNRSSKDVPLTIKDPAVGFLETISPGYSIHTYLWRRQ
Summary of the method: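 Compounds titrated from 0.6 nM upwards against 0.2 nM enzyme in pH 5.9 citric acid/KH2PO4, taurocholate, tween-20; blue fluorogenic substrate 80 uM, 40 min room temperature, stopped and read Ex 365/Em 440 for AC50.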

[2] = AP1 Signaling Pathway (AID 357; active = well fitted curve in either direction with a large enough effect, not every such curve was filed as active;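 also: ME-180 reporter cells stimulated with EGF at its EC50 level; % is scaled to controls: 0 for no effect and ±100 for the full control effect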); conditions: ME-180 AP-1-bla reporter, EGF-induced, beta-lactamase ratio, 5 h; at 7.69 µM (top of the series) unless noted
Summary of the method: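 A ratiometric CCF4 readout (405 nm excitation; 460 and 530 nm emission) quantified AP-1-driven beta-lactamase in ME-180 cells after 5 h with compound and EC50 EGF; AC50 values were derived for activators and inhibitors.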

[3] = NFAT Signaling Pathway (AID 444; active = well fitted curve in either direction with a large enough effect, not every such curve was filed as active;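 also: carbachol stimulus at about its EC50 of 1 µM final; % is scaled to controls: 0 for no effect and ±100 for the full control effect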); conditions: Jurkat NFAT-bla M1, carbachol, beta-lactamase ratio, 5 h; at 7.69 µM (top of the series) unless noted
Summary of the method: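 Jurkat cells carrying an NFAT-driven β-lactamase reporter and co-transfected muscarinic M1 receptor were treated with compound plus carbachol (1 uM final, an EC50 level) for 5 h at 37 °C. CCF4 loading followed for 1 h at RT; 460/530 nm ratio gave %activity.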

[4] = Stat Signaling Pathway (AID 446; active = well fitted curve in either direction with a large enough effect, not every such curve was filed as active;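 also: ME-180 cervical cancer cells given 40 pM IL-6 alongside compound; SIE-controlled beta-lactamase reporter measured as 460/530 nm FRET emission ratio; % is scaled to controls: 0 for no effect and ±100 for the full control effect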); conditions: ME-180 SIE beta-lactamase reporter, IL-6 stimulated, 5 h; at 7.69 µM (top of the series) unless noted
Summary of the method: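 ME-180 SIE-bla cells; overnight plating; cpd + IL-6 40 pM, 5 h, 37 C; LiveBLAzer 2.5 h RT; 460/530 nm emission ratio. Normalized to 300 pM IL-6 and 125 nM JAK inhibitor controls.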

[5] = molecular target: Glucocorticoid receptor (Homo sapiens) (UniProt P04150); assay: GR-GFP Redistribution (AID 450;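 active = compounds whose dose series gives a full or clear partial fitted curve of increased nuclear translocation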; also: potency is read from the fitted curve at half-maximal effect); conditions: U2OS GR-GFP nuclear translocation, laser cytometry, 2 h
Chain of Glucocorticoid receptor (Homo sapiens) (P04150 whole entry, looked up, the tested form may be a part): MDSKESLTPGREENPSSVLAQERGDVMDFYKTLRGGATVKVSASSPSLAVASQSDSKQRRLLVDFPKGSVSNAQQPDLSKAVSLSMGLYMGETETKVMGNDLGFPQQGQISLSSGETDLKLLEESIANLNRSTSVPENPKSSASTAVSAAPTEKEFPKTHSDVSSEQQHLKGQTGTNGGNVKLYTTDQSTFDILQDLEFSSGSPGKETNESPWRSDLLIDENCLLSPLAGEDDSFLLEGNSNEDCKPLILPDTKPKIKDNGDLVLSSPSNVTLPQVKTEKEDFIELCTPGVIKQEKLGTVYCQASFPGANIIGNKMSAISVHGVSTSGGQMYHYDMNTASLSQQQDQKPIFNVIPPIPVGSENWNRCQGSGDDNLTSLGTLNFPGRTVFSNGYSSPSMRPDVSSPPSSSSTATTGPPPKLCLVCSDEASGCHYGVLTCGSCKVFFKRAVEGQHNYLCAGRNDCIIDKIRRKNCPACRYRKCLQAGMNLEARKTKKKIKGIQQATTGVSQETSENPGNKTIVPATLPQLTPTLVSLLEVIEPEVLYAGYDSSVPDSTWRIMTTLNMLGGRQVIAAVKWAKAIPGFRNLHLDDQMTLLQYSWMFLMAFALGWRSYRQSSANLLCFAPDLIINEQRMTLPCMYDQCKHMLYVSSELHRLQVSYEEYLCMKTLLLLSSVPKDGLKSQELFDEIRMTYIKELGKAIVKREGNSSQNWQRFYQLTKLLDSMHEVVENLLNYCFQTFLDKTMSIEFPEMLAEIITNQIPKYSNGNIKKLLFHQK

[6] = molecular target: Glucocorticoid receptor (Homo sapiens) (UniProt P04150); assay: GR-EFC Redistribution (AID 451; calls by dose curve; also: potency is read from the fitted curve at half-maximal effect); conditions: CHO-K1 GR-EFC translocation, beta-gal luminescence, 2 h
Summary of the method: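 CHO-K1 cells stably expressing nuclear-localized β-gal enzyme acceptor and GR fused C-terminally to the enzyme donor fragment; ligand-driven nuclear translocation restores β-gal by complementation. Compounds titrated up to 46 uM final, 2 h at 37 °C; luminescence read.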

[7] = molecular target: Mitogen-activated protein kinase 10 (Mus musculus) (UniProt Q61831); assay: JNK3 AlphaScreen Assay (AID 530; active = well fitted curve in either direction with a large enough effect, not every such curve was filed as active;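 also: kinase came from lysate of stimulated human HepG2 cells; signal reports phosphorylation of biotinylated GST-cJun 1-79 at Ser73 with 10 µM ATP; % is scaled to controls: 0 for no effect and ±100 for the full control effect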); conditions: JNK3 lysate, c-Jun phosphorylation; series mostly up to 57.1 µM
Summary of the method: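 Inhibitors reduce antibody binding to phosphorylated biotin-cJun, lowering AlphaScreen luminescence. Lysates from HepG2 cells pre-activated by IL-1beta plus TNF-alpha supplied JNK3; compounds were titrated.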

[8] = molecular target: 3',5'-cyclic-AMP phosphodiesterase 4B (Homo sapiens) (UniProt Q07343); assay: qHTS Assay for Inhibitors of PDE-IV (AID 607; active = well fitted activation curve with a large enough effect in the main read-out, with a control signal flat, not every such curve was filed as active; also: % of control where 0% means no effect); conditions: HEK293 ACTOne CNG channel cells, membrane potential fluorescence; series mostly up to 22.9 µM
Chain of 3',5'-cyclic-AMP phosphodiesterase 4B (Homo sapiens) (Q07343 whole entry, looked up): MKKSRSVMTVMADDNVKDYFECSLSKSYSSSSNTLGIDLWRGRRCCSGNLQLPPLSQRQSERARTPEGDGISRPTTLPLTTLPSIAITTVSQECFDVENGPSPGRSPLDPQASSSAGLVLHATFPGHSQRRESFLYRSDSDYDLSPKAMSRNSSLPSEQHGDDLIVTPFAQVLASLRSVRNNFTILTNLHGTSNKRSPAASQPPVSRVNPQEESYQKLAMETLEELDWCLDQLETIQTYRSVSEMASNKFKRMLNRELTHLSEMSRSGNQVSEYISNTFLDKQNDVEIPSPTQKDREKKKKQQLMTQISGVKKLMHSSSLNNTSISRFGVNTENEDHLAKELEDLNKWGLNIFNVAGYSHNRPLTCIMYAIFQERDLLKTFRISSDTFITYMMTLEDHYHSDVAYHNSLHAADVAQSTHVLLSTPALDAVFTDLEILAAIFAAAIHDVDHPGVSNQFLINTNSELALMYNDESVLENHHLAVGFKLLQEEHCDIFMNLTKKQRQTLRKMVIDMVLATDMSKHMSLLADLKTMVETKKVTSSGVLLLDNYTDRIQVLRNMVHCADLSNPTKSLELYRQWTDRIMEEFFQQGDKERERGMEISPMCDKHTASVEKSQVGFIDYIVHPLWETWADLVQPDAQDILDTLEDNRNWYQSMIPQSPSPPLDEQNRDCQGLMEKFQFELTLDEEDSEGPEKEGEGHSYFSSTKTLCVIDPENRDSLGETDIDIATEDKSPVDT
Summary of the method: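 ACTOne HEK293 cells carry a modified cAMP-gated CNG channel and express endogenous PDE4; plated 1000 cells/well, compounds up to 22.9 uM final. Membrane-potential dye fluorescence (ex 535/em 590) was read; parental cells received 10 uM forskolin + 100 uM RO 20-1724.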

[9] = qHTS Assay for Lipid Storage Modulators (AID 1519; calls by dose curve); conditions: Drosophila S3 cells, BODIPY lipid droplet/cell ratio, laser cytometry, cells loaded with oleic acid; for activity change, negative = inhibition: at 57.5 µM (top of the series)
Summary of the method: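 Cells seeded at 5,000 per well were treated with compounds over a concentration series and loaded with oleic acid (400 uM, as added). Lipid droplet fluorescence (488 nm excitation, 500-530 nm channel) was read by laser-scanning cytometry and normalized to 20 uM Triacsin C.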

[10] = molecular target: Dual specificity protein kinase CLK4 (Homo sapiens) (UniProt Q9HAZ1); assay: qHTS Assay for Inhibitors of CDC-like Kinase 4 (Kinase-Glo Assay) (AID 1770); conditions: recombinant Clk4, Kinase-Glo ATP depletion luminescence; series mostly up to 66.7 µM; also: nearly all actives have a fitted effect of over 65% in size; also: potency is read from the fitted curve at half-maximal effect
Chain of Dual specificity protein kinase CLK4 (Homo sapiens) (Q9HAZ1 whole entry, looked up): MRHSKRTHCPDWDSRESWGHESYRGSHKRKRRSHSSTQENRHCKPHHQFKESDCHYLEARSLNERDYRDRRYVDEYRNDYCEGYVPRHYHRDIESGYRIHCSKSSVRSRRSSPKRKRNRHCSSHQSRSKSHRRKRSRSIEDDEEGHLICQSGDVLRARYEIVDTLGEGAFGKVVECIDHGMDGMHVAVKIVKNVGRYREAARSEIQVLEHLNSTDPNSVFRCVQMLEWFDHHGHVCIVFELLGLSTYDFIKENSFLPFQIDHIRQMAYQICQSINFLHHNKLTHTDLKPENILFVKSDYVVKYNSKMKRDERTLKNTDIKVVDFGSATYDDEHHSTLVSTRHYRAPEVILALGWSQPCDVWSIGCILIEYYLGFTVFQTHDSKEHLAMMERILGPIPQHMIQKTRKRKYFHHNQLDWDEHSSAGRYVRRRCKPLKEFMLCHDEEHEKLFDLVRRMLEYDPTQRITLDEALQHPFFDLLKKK
Summary of the method: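 Recombinant human Clk4 (25 nM) phosphorylated RS repeat peptide (100 uM) with 1 uM ATP in Tris pH 7.5/MgCl2/EGTA/DTT/Triton buffer for 4.5 h at room temperature. Residual ATP was quantified by Kinase-Glo luciferase luminescence.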

[11] = molecular target: Dual specificity protein kinase CLK4 (Homo sapiens) (UniProt Q9HAZ1); assay: qHTS Assay for Inhibitors of CDC-like Kinase 4 (ADP-Glo Assay) (AID 1771); conditions: recombinant CLK4, ADP-Glo luminescence; series mostly up to 80 µM; also: nearly all actives have a fitted effect of over 70% in size; also: potency is read from the fitted curve at half-maximal effect
Summary of the method: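 Luminescence from ADP-Glo reports ADP produced by 25 nM Clk4 acting on 100 uM RS repeat peptide with 1 uM ATP over 1 hr at room temperature; residual ATP is depleted before ADP is converted to ATP for detection.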

[12] = molecular target: Ubiquitin carboxyl-terminal hydrolase 1 (Homo sapiens) (UniProt O94782); assay: Inhibitors of USP1/UAF1: Pilot qHTS (AID 504865); conditions: purified USP1/UAF1, Ub-rhodamine cleavage fluorescence; series mostly up to 54.9 µM;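 also: rhodamine fluorescence freed from ubiquitin-rhodamine substrate followed over time; top concentration of the series differs between compounds; % is scaled to controls: 0 for no effect and ±100 for the full control effect; nearly all actives have a fitted effect of over 35% in size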
Chain of Ubiquitin carboxyl-terminal hydrolase 1 (Homo sapiens) (O94782 whole entry, looked up): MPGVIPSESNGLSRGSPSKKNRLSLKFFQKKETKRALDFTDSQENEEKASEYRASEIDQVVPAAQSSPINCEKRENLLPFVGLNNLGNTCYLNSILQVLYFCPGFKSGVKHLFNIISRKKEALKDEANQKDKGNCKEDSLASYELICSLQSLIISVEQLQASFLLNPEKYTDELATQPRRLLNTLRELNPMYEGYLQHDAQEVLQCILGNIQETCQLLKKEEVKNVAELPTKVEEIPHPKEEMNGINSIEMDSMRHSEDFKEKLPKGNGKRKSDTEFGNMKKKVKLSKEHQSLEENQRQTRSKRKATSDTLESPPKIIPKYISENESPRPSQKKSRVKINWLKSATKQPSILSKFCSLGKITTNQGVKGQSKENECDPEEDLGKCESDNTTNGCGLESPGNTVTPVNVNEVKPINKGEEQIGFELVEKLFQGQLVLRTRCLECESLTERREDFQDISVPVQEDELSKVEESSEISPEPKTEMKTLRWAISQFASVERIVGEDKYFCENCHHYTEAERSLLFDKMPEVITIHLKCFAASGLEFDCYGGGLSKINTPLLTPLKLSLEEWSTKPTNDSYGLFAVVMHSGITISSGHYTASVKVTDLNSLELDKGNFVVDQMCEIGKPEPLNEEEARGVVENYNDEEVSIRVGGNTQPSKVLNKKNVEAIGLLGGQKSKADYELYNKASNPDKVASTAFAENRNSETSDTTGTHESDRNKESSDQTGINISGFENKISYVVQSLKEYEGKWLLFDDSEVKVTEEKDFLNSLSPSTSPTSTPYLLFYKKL
Summary of the method: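 USP1/UAF1 complex (1nM) preincubated with compound 15 min at room temperature, then Ub-Rho substrate (150nM final) added. Fluorescence read kinetically at 480/540 nm, 6 reads every 60 seconds. Buffer: 50mM HEPES pH 7.8, 0.5mM EDTA, 0.1 mg/ml BSA, 1mM TCEP, 0.01% Tween-20.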

[13] = Primary qHTS for small molecule stabilizers of the endoplasmic reticulum resident proteome: Secreted ER Calcium Modulated Protein (SERCaMP) assay (AID 1508630); conditions: SH-SY5Y GLuc-SERCaMP (Gaussia luciferase released on ER calcium loss) secretion, thapsigargin, luminescence; series mostly up to 38.4 µM; also: % is scaled to controls: 0 for no effect and ±100 for the full control effect
Summary of the method: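 GLuc-SERCaMP-expressing SH-SY5Y cells, pretreated 16 h with compound, are challenged with thapsigargin to empty ER calcium stores; after 4 h, coelenterazine is added directly to the medium and luminescence is imaged.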

[14] = molecular target: Cytochrome P450 1A2 (Homo sapiens) (UniProt P05177); assay: p450-cyp1a2 (AID 410; calls by dose curve; also: potency is read from the fitted curve at half-maximal effect); conditions: recombinant CYP1A2, luciferin-ME demethylation, luminescence; series mostly up to 57 µM
Chain of Cytochrome P450 1A2 (Homo sapiens) (P05177 whole entry, looked up): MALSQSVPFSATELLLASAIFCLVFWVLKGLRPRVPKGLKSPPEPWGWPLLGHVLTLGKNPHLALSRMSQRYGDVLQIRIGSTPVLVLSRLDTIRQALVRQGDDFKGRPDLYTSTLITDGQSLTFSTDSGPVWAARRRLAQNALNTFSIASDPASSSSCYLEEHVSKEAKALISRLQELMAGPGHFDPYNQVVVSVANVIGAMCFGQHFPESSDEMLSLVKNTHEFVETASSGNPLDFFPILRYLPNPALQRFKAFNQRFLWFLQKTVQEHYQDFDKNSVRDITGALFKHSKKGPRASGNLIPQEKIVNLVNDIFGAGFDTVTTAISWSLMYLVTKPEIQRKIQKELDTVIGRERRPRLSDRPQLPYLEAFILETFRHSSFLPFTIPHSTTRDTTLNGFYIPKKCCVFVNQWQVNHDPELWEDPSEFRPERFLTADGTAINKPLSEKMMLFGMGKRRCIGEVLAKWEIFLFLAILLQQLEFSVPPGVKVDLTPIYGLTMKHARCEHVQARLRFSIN
Summary of the method: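 Luminescent readout of luciferin formed from Luciferin-ME by human CYP1A2; data normalized against complete inhibition by 57 uM furafylline. Enzyme 20nM, substrate 100uM at Km, 100mM KPO4 buffer, 60 min reaction at room temperature.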

[15] = molecular target: Cytochrome P450 2C9 (Homo sapiens) (UniProt P11712); assay: qHTS Assay for Inhibitors and Substrates of Cytochrome P450 2C9 (AID 883); conditions: recombinant CYP2C9, luciferin-H luminescence, 60 min; series mostly up to 57.1 µM; also: % is scaled to controls: 0 for no effect and ±100 for the full control effect; nearly all actives have a fitted effect of over 60% in size
Summary of the method: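 CYP2C9 deoxyluciferin hydroxylation, 37C, 60 min with NADPH regeneration; 10nM enzyme, 100uM Luciferin-H (KM). Glo detection reagent stopped reaction; luminescence normalized to sulphaphenazole (57uM) full inhibition.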

[16] = molecular target: Cytochrome P450 3A4 (Homo sapiens) (UniProt P08684); assay: qHTS Assay for Activators of Cytochrome P450 3A4 (AID 885); conditions: recombinant CYP3A4, Luciferin-PPXE luminescence, 60 min; series mostly up to 57.1 µM; also: nearly all actives have a fitted effect of over 65% in size
Chain of Cytochrome P450 3A4 (Homo sapiens) (P08684 whole entry, looked up): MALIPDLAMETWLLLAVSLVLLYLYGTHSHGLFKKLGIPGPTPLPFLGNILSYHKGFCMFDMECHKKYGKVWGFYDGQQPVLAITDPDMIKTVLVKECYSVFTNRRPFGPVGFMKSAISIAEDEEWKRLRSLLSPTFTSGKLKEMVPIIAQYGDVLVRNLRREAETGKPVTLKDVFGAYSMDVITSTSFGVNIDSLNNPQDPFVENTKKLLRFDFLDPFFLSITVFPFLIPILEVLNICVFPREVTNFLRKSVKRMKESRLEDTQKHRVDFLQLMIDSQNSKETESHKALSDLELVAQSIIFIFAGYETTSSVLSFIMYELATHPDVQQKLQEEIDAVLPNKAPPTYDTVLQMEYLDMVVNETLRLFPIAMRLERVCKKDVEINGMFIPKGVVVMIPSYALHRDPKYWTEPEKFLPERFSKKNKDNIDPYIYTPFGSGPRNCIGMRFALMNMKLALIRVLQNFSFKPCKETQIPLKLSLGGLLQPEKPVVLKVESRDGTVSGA
Summary of the method: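 20nM CYP3A4 + 25uM Luciferin-PPXE (=KM), 200mM KPO4; cpd 10 min RT; NADPH regen, 60 min RT; stop w/ detection buffer, 20 min; luminescence. Normalized to 57 uM ketoconazole.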

[17] = molecular target: Cytochrome P450 2C19 (Homo sapiens) (UniProt P33261); assay: qHTS Assay for Inhibitors and Substrates of Cytochrome P450 2C19 (AID 899); conditions: recombinant CYP2C19, luciferin-H EGE luminescence; series mostly up to 57.1 µM; also: potency is read from the fitted curve at half-maximal effect; nearly all actives have a fitted effect of over 60% in size
Chain of Cytochrome P450 2C19 (Homo sapiens) (P33261 whole entry, looked up): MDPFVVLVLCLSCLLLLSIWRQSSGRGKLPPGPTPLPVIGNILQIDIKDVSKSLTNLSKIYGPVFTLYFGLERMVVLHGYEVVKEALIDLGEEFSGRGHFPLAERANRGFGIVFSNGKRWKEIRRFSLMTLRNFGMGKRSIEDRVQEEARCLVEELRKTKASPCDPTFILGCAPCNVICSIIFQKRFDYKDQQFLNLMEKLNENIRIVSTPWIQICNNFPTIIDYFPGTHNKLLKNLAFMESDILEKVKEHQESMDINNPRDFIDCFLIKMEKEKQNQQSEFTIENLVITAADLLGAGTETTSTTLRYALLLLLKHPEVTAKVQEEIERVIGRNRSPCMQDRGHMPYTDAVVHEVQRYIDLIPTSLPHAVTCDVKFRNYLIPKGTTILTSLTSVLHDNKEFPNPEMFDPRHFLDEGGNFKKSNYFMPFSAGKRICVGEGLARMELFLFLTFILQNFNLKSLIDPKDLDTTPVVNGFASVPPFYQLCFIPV
Summary of the method: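 In 50mM KPO4, the reaction held 5nM enzyme and KM-level (10uM) Luciferin-H EGE; it ran 60 min at 37C after NADPH regeneration and a 10 min compound preincubation. Luminescence values were scaled to 57uM ketoconazole as complete inhibition.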

[18] = molecular target: Dual specificity protein kinase CLK4 (Homo sapiens) (UniProt Q9HAZ1); assay: qHTS Assay for Inhibitors of CDC-like Kinase 4 (ADP-FP Assay) (AID 1795); conditions: Transcreener ADP fluorescence polarization; series mostly up to 50 µM; also: % is scaled to controls: 0 for no effect and ±100 for the full control effect; nearly all actives have a fitted effect of over 60% in size
Summary of the method: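 Recombinant human Clk4 (6.25 nM) phosphorylated RS repeat peptide (100 uM) with 1 uM ATP in Tris pH 7.5/MgCl2/EGTA/DTT/Triton buffer for one hour. ADP was quantified by Transcreener competitive fluorescence polarization against an ADP calibration curve.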

[19] = molecular target: Cytochrome P450 3A4 (Homo sapiens) (UniProt P08684); assay: qHTS Assay for Inhibitors and Substrates of Cytochrome P450 3A4 (AID 884); conditions: recombinant CYP3A4, Luciferin-PPXE luminescence; series mostly up to 57.1 µM; also: potency is read from the fitted curve at half-maximal effect; nearly all actives have a fitted effect of over 50% in size
Summary of the method: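 20 nM human CYP3A4 with 25 uM Luciferin-PPXE (at KM) in 200 mM KPO4, preincubated 10 min with compound; NADPH regeneration started a 60 min RT reaction. Luciferin detected by luminescence, normalized to 57 uM ketoconazole as full inhibition.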

[20] = measured here: cell count channel max response
[21] = measured here: lipid channel max response

COc1ccc(-n2c(=O)cnc3cnc(OC)nc32)cc1
inactive: Potency [1] > 11.4 µM | activity change, negative = inhibition [2] -6% | activity change, negative = inhibition [3] -7.79% | activity, negative = inhibition [4] -11.2% | Potency [5] > 9.22 µM | Potency [6] > 46 µM | outcome [7] | Potency [8] | activity change, negative = inhibition [9] 4.86% | Potency [12] | Potency [13]
active: Potency [10] 15.8 µM | Potency [11] 14.1 µM
24.2%: max response [9, 20]
29.5%: max response [9, 21]

Cc1cnc(CNc2ccnc(-c3ccccc3CN(C)C)n2)cn1
inactive: Potency [1] > 11.4 µM | activity change, negative = inhibition [2] 10.8% | activity change, negative = inhibition [3] -5.1% | activity, negative = inhibition [4] 12.3% | Potency [5] > 46 µM | Potency [6] > 46 µM | outcome [7] | Potency [8] | activity change, negative = inhibition [9] 5.8% | Potency [10] | Potency [11] | Potency [13]
27.5%: max response [9, 21]
23.9%: max response [9, 20]

CN(C)c1ccc(-c2cc(Nc3ccc(F)cc3)ncn2)cc1
active: Potency [14] 0.398 µM | Potency [17] 2 µM | Potency [10] 11.2 µM
-0.85%: max response [9, 21]
-11.3%: max response [9, 20]
inactive: Potency [1] > 11.4 µM | activity change, negative = inhibition [2] -18.2% | activity change, negative = inhibition [3] -8.8% | activity, negative = inhibition [4] -12% | Potency [5] > 46 µM | Potency [6] > 46 µM | outcome [7] | Potency [8] | activity change, negative = inhibition [15] 8.7% [at 2.29 µM] | Potency [16] | activity change, negative = inhibition [9] 8.67% | Potency [18] | Potency [13]

COc1ccc(CNc2ncnc3ccc(-c4cccnc4)cc23)c(OC)c1
-15.1%: max response [9, 20]
-21.1%: max response [9, 21]
inactive: Potency [1] > 11.4 µM | activity change, negative = inhibition [3] 29.9% | activity, negative = inhibition [4] 2.05% | Potency [5] > 46 µM | Potency [6] > 46 µM | outcome [7] | Potency [16] | activity change, negative = inhibition [9] -5.09% | Potency [12] | Potency [13]
active: Potency [14] 0.398 µM | Potency [19] 1.26 µM | Potency [10] 14.1 µM | Potency [11] 14.1 µM

O=c1cnc2cncnc2n1Cc1ccccc1Cl
inactive: Potency [1] > 11.4 µM | activity change, negative = inhibition [2] 8.55% | activity change, negative = inhibition [3] -28.3% | activity, negative = inhibition [4] -5.06% | Potency [5] > 9.22 µM | Potency [6] > 46 µM | outcome [7] | activity change, negative = inhibition [9] -7.78% | Potency [10] | Potency [18] | Potency [12] | Potency [13]
active: Potency [14] 15.8 µM
-10.1%: max response [9, 21]
-0.667%: max response [9, 20]

FC(F)(F)c1ccccc1-c1ccc2ncnc(NCc3cccnc3)c2c1
inactive: Potency [1] > 11.4 µM | activity change, negative = inhibition [2] 5.26% | activity change, negative = inhibition [3] 21.5% | activity, negative = inhibition [4] -18.4% | Potency [5] > 46 µM | Potency [6] > 46 µM | outcome [7] | Potency [16] | activity change, negative = inhibition [9] -7.13% | Potency [10] | Potency [18] | Potency [12] | Potency [13]
active: Potency [14] 1 µM | Potency [19] 1.58 µM | Potency [17] 0.0079 µM
9.95%: max response [9, 20]
2.08%: max response [9, 21]
